Bioassay records: PubChem BioAssay, National Center for Advancing Translational Sciences (NCATS)
VACV Venus inh: qHTS for Stage-Specific Inhibitors of Vaccinia Orthopoxvirus: Venus Reporter Primary qHTS. AID 720580, 2013. Vaccinia virus Venus reporter expression, fluorescence. hit rate 0.46% among 330,000. Potency, µM (top dose mostly 36.5 µM), without a hit: top-dose activity change, negative = inhibition, hits mostly inhibitors; calls by dose curve; tested in A549 cells; also: nearly all actives have a fitted effect of over 30% in size
Vaccinia mCherry: qHTS for Stage-Specific Inhibitors of Vaccinia Orthopoxvirus: mCherry Reporter Primary qHTS; Vaccinia virus mCherry reporter infection, fluorescence; Potency, µM (series often up to 36.5 µM), without a hit: at the top dose activity change, negative = inhibition, hits mostly inhibitors; hit rate 0.63% among 310,000; AID 720579, 2013; calls by dose curve; tested in A549 cells; also: nearly all actives have a fitted effect of over 35% in size
RE007 growth inh: qHTS Assay for Inhibitors of the HIV-1 protein Vpr. Potency, µM (highest dose often 92.2 µM), without a hit: at the highest dose activity change, negative = less growth, actives largely listed as inhibitors. S. pombe RE007 Vpr strain, BacTiter-Glo ATP luminescence, 24 h. hit rate 0.21% among 360,000. AID 651644, 2012; active = well fitted falling curve with a large enough effect; inconclusive = small, poorly fitted or top-dose-only effect; inactive = no such curve, though single readings can be large or run the other way; also: nearly all actives have a fitted effect of over 50% in size
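Fission yeast RE007 carrying one integrated HIV-1 vpr copy, seeded at OD 0.01 in PMG+AL medium with 23 nL pinned compound. Grown 24 h at 30 degrees; viability read by BacTiter-Glo luminescence after 5 min.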
LmPK inh: qHTS Assay for Inhibitors of Leishmania Mexicana Pyruvate Kinase (LmPK) | Q27686 | purified LmPK, Kinase-Glo ATP luminescence, 1 h | Potency, µM (titrated, usually from 57.5 µM), inactives show top-dose activity change, negative = inhibition, usual class: inhibitors | hit rate 0.37% among 290,000
Target sequence (Q27686 whole entry, looked up): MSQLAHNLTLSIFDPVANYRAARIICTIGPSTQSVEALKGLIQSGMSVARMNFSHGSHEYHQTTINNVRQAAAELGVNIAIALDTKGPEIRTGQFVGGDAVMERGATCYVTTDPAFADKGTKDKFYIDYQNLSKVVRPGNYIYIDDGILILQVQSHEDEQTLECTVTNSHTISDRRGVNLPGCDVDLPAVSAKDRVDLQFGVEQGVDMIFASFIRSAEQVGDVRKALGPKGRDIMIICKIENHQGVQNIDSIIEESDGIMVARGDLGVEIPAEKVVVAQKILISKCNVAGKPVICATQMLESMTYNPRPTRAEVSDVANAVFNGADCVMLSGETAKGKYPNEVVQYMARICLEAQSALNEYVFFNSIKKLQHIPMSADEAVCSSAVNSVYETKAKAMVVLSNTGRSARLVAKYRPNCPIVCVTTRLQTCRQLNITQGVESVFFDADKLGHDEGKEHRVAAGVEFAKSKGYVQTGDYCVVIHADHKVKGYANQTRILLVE
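0.1 nM LmPK, 0.5 mM PEP, 0.1 mM ADP; 50 mM imidazole pH 7.2, 7 mM MgCl2, 50 mM KCl; 1 h RT. Kinase-Glo luminescence readout, normalized to no-enzyme (full inhibition) and uninhibited wells.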
AMA1 RON2 block: qHTS for Inhibitors of AMA1-RON; Towards Development of Antimalarial Drug Lead: Primary Screen; Plasmodium falciparum AMA1 (3D7) - RON2 peptide interaction; AlphaScreen AMA1-biotinylated RON2 peptide binding; Potency, µM (doses to about 58.2 µM), for the others: at the top dose activity change, negative = inhibition, usual class: inhibitors; hit rate 0.2% among 360,000;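 also: 0% = vehicle wells and -100% = peptide control; nearly all actives have a fitted effect of over 45% in size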
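AMA1 (3D7) with his tag at 25 nM final met compounds first, then biotinylated RON2 peptide at 25 nM; detection used donor plus acceptor beads, 10 µg/mL apiece, read by AlphaScreen after 30 min at room temperature.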
Tb PYK inh: qHTS of Trypanosoma Brucei Inhibitors; TbPYK enzyme, Kinase-Glo Plus ATP luminescence, 45 min; Potency, µM (top dose mostly 76.8 µM), for the others: at the highest dose activity, negative = inhibition, hits mostly inhibitors; hit rate 0.12% among 410,000; AID 624173, 2012; also: nearly all actives have a fitted effect of over 50% in size
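T. brucei PYK with substrate was exposed to pin-transferred compounds across a concentration series, then started with 130 uM ADP (final). After 45 min at room temperature, Kinase-Glo Plus luminescence was read, normalized and curve-fitted.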
Active calls of the source: *; i = inactive; ? = inconclusive; · = not tested or not shown; [ ] = dose if it differs, or a comment. Most compounds without a hit are left out; they make up all but 1.3% or so of the library. Unless noted, calls follow the shape of the dose curve; as a rule, active = well fitted curve in the direction sought with a large enough effect; inconclusive = small, poorly fitted or top-dose-only effect, or another doubt; inactive = no such curve, though single readings can be large; an effect the other way counts as inactive or inconclusive. Unless noted, % is scaled to controls: 0 for no effect and ±100 for the full control effect; potency is read from the fitted curve at half-maximal effect.

SMILES	VACV Venus inh	Vaccinia mCherry	RE007 growth inh	LmPK inh	AMA1 RON2 block	Tb PYK inh
CCOCCCNC(=O)/C(C#N)=C/c1ccc([N+](=O)[O-])o1	51.1%	34.1%	44.7µM*	5.6%	7.2%	0.4%
Cc1ccc(C(=O)N(Cc2cc3ccc(F)cc3nc2N2CCC(O)CC2)CC2CCCO2)cc1 (centres undefined)	-6.6%	-16.9%	·	·	·	·
CC(C)N1CCc2c(sc(NC(=O)C3CCCCC3)c2C(N)=O)C1	12.6µM*	?	10.7%	0.9%	5.6%	2.0%
CCc1ccc(/C=C2\SC(=S)N(CCCC(=O)N3CCN(C)CC3)C2=O)cc1	28.2µM*	?	-21.0%	·	?	-4.5%
Cc1ccc(C(=O)N/C(=C/c2ccc(-c3ccc([N+](=O)[O-])cc3)o2)C(=O)NCCCN(C)C)cc1	11.2µM*	?	-23.2%	·	-9.3%	-4.0%
CSc1nnc(CCNC(=O)c2ccc(-c3cccc(F)c3)cc2)n1-c1ccc(F)cc1	-4.3%	-16.3%	·	·	·	·
COc1ccccc1CNC(=O)c1cn(C)c2ccc(S(=O)(=O)N(C)C3CCCCC3)cc2c1=O	-12.9%	-26.3%	·	·	·	-2.0%
CSc1ncc(C(=O)Nc2ccccc2C)c(C)n1	-1.1%	i	14.5%	1.3%	1.7%	2.0%
O=C(Nc1ccc(N2CCCCC2)cc1)c1ccccc1	-17.7%	-21.0%	?	3.55µM*	-7.8%	-17.2%
COc1cccc(Cc2nc3cccnc3n2C2CCN(Cc3ccc(C)s3)CC2)c1	-6.4%	-11.9%	·	·	·	·
CN(C)C(=O)c1ccc(N=Nc2c(O)c3ccccc3[nH]c2=O)cc1	-6.4%	?	17.8µM*	·	12.5%	-29.2%
CC(=O)Oc1cccc2c1C(=O)c1c(OC(C)=O)cc(C(=O)O)cc1C2=O	32.6%	12.8%	10.1%	?	3.8%	-3.6%
O=C(O)c1ccc(N=Nc2c(O)[nH]c3ccccc23)cc1	23.0%	i	?	14.1µM*	-29.9%	-27.7%
CCN(CC)c1ccc2c(-c3ccc(S(=O)(=O)O)cc3S(=O)(=O)[O-])c3ccc(=[N+](CC)CC)cc-3oc2c1	·	·	?	?	14.1µM*	-22.7%
NCCc1ccc(O)c(O)c1	-14.4%	-7.4%	11.2%[18.4 µM]	12.7%	?	-7.7%
NC(=O)CCCn1c(C(=O)c2cc(Cl)c(N)c(Cl)c2)c2ccc([N+](=O)[O-])cc2[n+]1[O-]	11.2µM*	?	-3.6%	·	-5.4%	-5.3%
Fc1ccc(-c2nnc(NC3=NCCCCC3)o2)cc1	-26.1%	·	?	15.8µM*	-4.3%	?
O=C(Nc1ccccc1C(=O)N/N=C/c1ccc(O)cc1)c1ccccc1	·	·	?	14.1µM*	36.8%	-22.6%
O=C1/C(=C/c2ccncc2)CCc2ccccc21	·	·	?	12.6µM*	1.1%	?
CCCCCCC[n+]1ccc(/C=C/c2c(C)[nH]c3ccccc23)c2ccccc21	i	i	·	·	·	·
Cc1ccc(C(=O)c2ccc(C)cc2)cc1	-6.3%	i	-3.7%	0.4%	3.0%	3.3%
COc1cc(-c2cnc3ccccc3c2)cc2c1OCCN(S(=O)(=O)C[C@]13CC[C@H](CC1=O)C3(C)C)C2	3.5%	-10.7%	·	·	·	·
Cc1ccccc1NC(=O)c1onc2c1CCCC2	-23.6%	-14.0%[1.46 µM]	5.01µM*	12.6µM*	-14.3%	-17.4%
COC(=O)c1nn(-c2ccc3c(c2)OCO3)cc1O	·	·	-21.2%	17.8µM*	-3.1%	-0.7%
Cc1csc(SCC(=O)N2CCOc3ccc(C(O)C4CCCCC4)cc3C2)n1 (centres undefined)	-10.7%	-4.7%	·	·	·	·
SMILES	VACV Venus inh	Vaccinia mCherry	RE007 growth inh	LmPK inh	AMA1 RON2 block	Tb PYK inh
CO[C@H]1[C@H](NC(=O)c2ccco2)c2ccccc2C12CCN(Cc1cnc(N(C)C)s1)CC2	-0.6%	-4.7%	·	·	·	·
O=C(Nc1cccc(Cl)c1)Nc1ncc(CCNc2ncnc3ccsc23)s1	·	·	·	·	·	0.0%
COc1ccc(CS(=O)(=O)/C(Cl)=C(/Cl)C(=O)Nc2ccc(OC)nc2)cc1	10µM*	·	?	3.2%	-4.7%	-0.2%
S=c1[nH]nc(-c2ccc(Cl)cc2)n1-c1cccnc1	·	·	22.6%	11.2µM*	20.0%	?
c1ccc2sc(-c3ccc4c(c3)OCO4)nc2c1	·	·	?	10µM*	67.2%	?
CC(NC(=O)/C(C#N)=C/c1ccco1)c1ccccc1 (centres undefined)	-9.2%	i	6.4%	0.4%	-8.6%	0.6%
CC1(c2ccc([N+](=O)[O-])cc2)Nc2ccccc2S1 (centres undefined)	-11.9%	?	39.8µM*	2.3%	-28.3%	-16.9%
Cc1cccnc1-c1cccc2c1OC(CNC(=O)Cc1c(C)noc1C)C2 (centres undefined)	-0.3%	-9.6%	·	·	·	·
Cn1nc(-c2ccc(Cl)cc2)nc2c(=O)n(C)c(=O)nc1-2	2µM*	2µM*	·	0.7%	·	·
CC1CC(=O)c2c(cc3c(-c4c(O)cc(O)c5c(O)c6c(cc45)OC(C)CC6=O)c(O)cc(O)c3c2O)O1 (centres undefined)	14.1µM*	10µM*	-7.9%	-22.5%	?	-5.1%
COc1cccc(CNC(=O)c2c(OC)cc(=O)n3c2CCN(C(=O)c2cc(F)cc(F)c2)CC3)c1	0.0%	-10.2%	·	·	·	·
O=C(O)c1ccc(-n2c(-c3ccc(Br)cc3)n[nH]c2=S)cc1	-2.8%	-6.9%	1.0%	7.08µM*	14.2%	?
N/C(=N\OC(=O)c1ccc(Cl)c(Cl)c1)c1ccccn1	·	·	-7.2%	-28.8%	47.8%	-2.6%
Nc1ccn(C2OC(CO)C(O)C2F)c(=O)n1 (centres undefined)	?	?	10.8%	·	11.9%	-7.1%
COc1cc(/C=N/NC(=O)c2cc(-c3ccccc3OC(C)C)nc3ccccc23)ccc1O	7.7%	12.6µM*	-4.8%	-5.0%	1.1%	0.0%
CCOc1ccc(-c2ccc(SCC(=O)Nc3nnc(CC)s3)nn2)cc1	0.6%	-14.7%	3.6%	-2.6%	23.8%	-1.7%
COc1cc(NC(=O)COC(=O)C=C(C)C)c(C)cc1[N+](=O)[O-]	-6.9%	-2.4%	-9.7%	1.1%	-7.1%	-1.2%
COc1ccc(S(=O)(=O)NCC(c2cccnc2)N2CCN(c3ccc(F)cc3)CC2)cc1C (centres undefined)	?	·	27.6%	2.1%	-5.3%	-12.1%
COC(=O)CC1C(=O)NCCN1C(=O)CN1Cc2ccccc2OC(c2ccccc2)C1 (centres undefined)	-7.3%	-8.7%	·	·	·	·
